Compound activity deposited in PubChem by several laboratories.
Most compounds without a hit are left out; they make up all but 1.8% or so of the library.
aDG glyco up: increases alpha dystroglycan glycosylation; hit rate 0.22% among 360,000; activation, % at 10 µM; Pro5-aDG cells, alpha-DG glycosylation AlphaScreen (IIH6); 0% Pro5, 100% B10-LARGE cell signal;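 active = activation of at least 8% versus controls, or a plate z-score of at least 8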;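 note: Pro5 are CHO cells carrying HIG-tagged alpha-DG that lacks glycosylation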
AI-2 QS modul: Vibrio harveyi AI-2 quorum sensing modulation; Vibrio harveyi JMH597 AI-2 luminescence/OD600 ratio, 9 h; active compounds read low; strain lacks LuxN and CqsS sensors; 0 = neutral-control median; activity change, % at 7.5 µM; hit rate 0.4% among 300,000; AID 2094; in the data active = activity change below about -75%, passing the limit was not always enough; inconclusive = no clear call, values can overlap the other calls;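 note: luminescence divided by OD600 gain over 9 h not by final OD600 alone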
A1 inh: inhibitors of the anti-apoptotic protein A1, read as caspase activation | MEF A1-2A-BIM cells, Caspase-Glo 3/7 luminescence, 3 h; percent of clofoctol response, vehicle zero | caspase activation, % (test concentration not listed) | hit rate 0.066% among 330,000;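 active = over half of replicate activation scores above 10%, or exactly half above 10 with the replicate mean above 10; inconclusive = replicate mean below 10 yet half the replicates above 10; inactive = over half of replicates below 10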
ARNT TACC3 PPI: ARNT/TACC3 interaction disruption; Q9Y6A5; AlphaScreen His-ARNT PAS-B/GST-TACC3 binding, luminescence; TACC3 fragment carries E629A point mutation; inhibition, % at 9.99 µM; hit rate 0.66% among 390,000; AID 623870;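 active = mean inhibition of replicates at least 50% and at least half of replicates each reaching 50%; inconclusive = half or more replicates reach 50% but mean below 50%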;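 note: 0% = complete ARNT plus TACC3 wells and 100% = ARNT alone without TACC3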
Mot1-301 SUMO: inhibitors of SUMOylation pathway: yeast Mot1-301 growth rescue; hit rate 1% among 320,000; growth rescue, % at 18.8 µM; S. cerevisiae Mot1-301 growth rescue, ATP luminescence, 38.5C; percent above DMSO median, 100 means doubled;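 active = every valid replicate shows activation above 250% relative to neutral control wells; inactive = the rest, any valid replicate at or below 250%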;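 note: OY570 slx delta 5 strain wells were the positive control but not used for scaling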
An asterisk follows results filed as active; ? = inconclusive; / = no result given; ! = not confirmed by another sample.

SMILES	aDG glyco up	AI-2 QS modul	A1 inh	ARNT TACC3 PPI	Mot1-301 SUMO
Cc1ccccc1-n1c(O)c(/C=N/NC(=O)c2ccccc2O)c(=O)[nH]c1=S	0	11	-4	57*	387
Cn1c(O)c(/C=N/NC(=O)c2ccncc2)c(=O)[nH]c1=S	0	-1	-1	/	-22
COC(=O)[C@H]1[C@H](CO)[C@H]2Cn3c(ccc(-c4ccccc4F)c3=O)[C@@H]1N2Cc1ccccc1	/	/	/	3	/
COCCNC(=O)c1c(NC(=O)c2ccc(Br)o2)n(Cc2ccccc2)c2nc3ccccc3nc12	0	11	0	-7	830*
COC(=O)C(O)(c1ccc(NC(=O)Oc2ccccc2)cc1)C(F)(F)F (stereo unspecified)	0	-76*	0	0	-1
S=C(NCCc1ccccc1)NCCc1cnc[nH]1	0	-4	0	57*	-8
COc1ccc(CCn2c(O)c(/C=N/NC(=O)c3ccncc3)c(=O)[nH]c2=O)cc1OC	0	23	0	76*	-11
COc1ccc(-c2nc3ccccc3c(=O)n2-c2ccc(OC)cc2)cc1	0	4	0	11	12
COc1ccc(N/N=C/c2c(O)n(-c3cccc(C)c3)c(=O)[nH]c2=O)cc1	0	17	0	36	216
c1ccc2[nH]c(CCNC3CCCCC3)nc2c1	1	14	-1	-4	-4
C=CCn1c(O)c(C(C)=NCCCn2ccnc2)c(=O)[nH]c1=O	0	15	0	84*	-7
Cn1c(O)c(/C=N/NC(=O)c2ccncc2)c(=O)n(C)c1=S	0	0	-1	59*	-20
COc1ccccc1Sc1ccccc1CC(C)N (stereo unspecified)	1	2	-1	-3	13
CN1CC[C@@]2(C)c3cc(O)ccc3N(C)[C@@H]12	1	/	/	47*!	/
CCCCC(=O)N/N=C/c1c(O)n(CCc2ccc(OC)c(OC)c2)c(=O)[nH]c1=O	0	18	0	-9	-14
O=C(N/N=C/c1c(O)n(-c2ccccc2)c(=S)[nH]c1=O)c1ccccc1	0	28	0	64*	-25
Cc1ccc(-n2c(O)c(/C=N/NC(=O)c3ccncc3)c(=O)[nH]c2=O)cc1	0	10	0	/	-3
O=C(N/N=C/c1c(O)n(C2CC2)c(=S)[nH]c1=O)c1ccccc1O	0	5	-8	60*	-16
O=[N+]([O-])c1ccc(N2CCCC2)c(F)c1Br	1	21	3	/	-6
O=c1[nH]c(=O)n(-c2ccc(Cl)cc2)c(O)c1C=Nc1ccc(S(=O)(=O)Nc2nccs2)cc1	0	-78*	0	-9	19
C/C=C/c1ccc([C@H]2[C@@H](CO)N3CCCCN(C(=O)Cc4ccncc4)C[C@@H]23)cc1	/	/	/	-3	/
COc1ccc(/C=C2\C(=O)NC(=S)N(C)C2=O)cc1C	0	7	0	55*	-15
CCCCCCC(=O)N/N=C/c1c(O)n(CCCC)c(=S)[nH]c1=O	0	126	0	11	27
COc1cccc(-c2sc3ccccc3c2-c2ccc(OCCN3CCOCC3)cc2)c1	0	/	3	12	462*
O=C(O)c1ccc([N+](=O)[O-])c([N+](=O)[O-])c1	0	/	/	0	/
SMILES	aDG glyco up	AI-2 QS modul	A1 inh	ARNT TACC3 PPI	Mot1-301 SUMO
CCOC(=O)c1c(N)n(Cc2ccc(OC)cc2)c2nc3ccccc3nc12	/	18	/	/	/
Cc1cc(N2C(=O)C3CCCN3C2c2ccccc2)no1 (stereo unspecified)	0	9	0	1	1
CN1CCC2(O)OCCCC2C1 (stereo unspecified)	0	4	0	5	-14
CCOC(=O)c1ccc(N=Cc2c(O)n(-c3ccccc3F)c(=S)[nH]c2=O)cc1	0	4	1	-3	-2
Cc1cccc(-n2c(O)c(/C=N/Nc3nc4c(c(=O)n(C)c(=O)n4C)n3C)c(=O)[nH]c2=S)c1	0	5	0	72*	-19
FC(F)(F)c1ccc(CNCCc2c[nH]c3ccccc23)cc1	0	6	-1	-1	-4
CN1CCN(c2ccc([N+](=O)[O-])c3no[n+]([O-])c23)CC1	0	6	3	38*	233
c1ccc(CNc2c3c(nc4ccccc24)CCC3)cc1	0	23	1	1	26
CCC(C)N1C(=O)NC(=O)C2(Cc3cc(C)ccc3N(C)C2)C1=O (stereo unspecified)	0	7	0	2	-5
Cc1ccccc1-n1c(O)c(/C=N/Nc2nc3c(c(=O)n(C)c(=O)n3C)n2C)c(=O)[nH]c1=S	0	13	0	51*	-13
CC1(C)C[C@H]2C=C(C=O)[C@]3(C=O)C[C@]3(C)[C@H]2C1	0	10	-1	2	358*
CC(=O)NC1=C(N2CC2C)C(=O)C(NC(C)=O)=C(N2CC2C)C1=O (stereo unspecified)	0	/	/	8.8*	/
CC(=O)OC(C)(C)/C=C/C(=O)[C@](C)(O)C1[C@H](O)C[C@@]2(C)C3CC=C4C(C[C@H](O)C(=O)C4(C)C)[C@]3(C)C(=O)C[C@]12C (stereo partly specified)	3	/	21*	-7	5
O=C1NC(=O)C(CCc2ccccn2)(Cc2ccc3c(c2)OCO3)C(=O)N1CCc1ccccc1 (stereo unspecified)	0	0	1	/	-15
Cc1nc2c(=O)n(C)c(=O)nc-2n(C)n1	0	-95*	-1	19	-19
COc1ccc(-n2c(O)c(C(C)=NCC3CCCO3)c(=O)[nH]c2=O)cc1 (stereo unspecified)	0	24	0	1	5
COc1c(C)cc(C(=O)C2CCCN(Cc3cnc(C)s3)C2)cc1C (stereo unspecified)	0	27	2	-5	280
CCCCn1c(O)c(/C=N/NC(=O)c2ccncc2)c(=O)[nH]c1=S	0	10	-2	60*	6
CN1CC[C@@]2(C)c3cc(O)ccc3N(C)C2O1 (stereo partly specified)	1	39	1	30*	1
CCOc1cc2c(cc1OCC)-n1cccc1C(c1cccc(F)c1F)NC2 (stereo unspecified)	0	18	0	4	2
CC1Oc2cc3c(-c4c(O)cc(O)c5c(O)c6c(cc45)OC(C)C(C)C6=O)c(O)cc(O)c3c(O)c2C(=O)C1C (stereo unspecified)	0	-89*	-1	80*	3
Cc1cc(/C=C2\C(=O)NC(=O)N(c3ccc(Cl)cc3)C2=O)c(C)n1-c1sc2c(c1C#N)CCCC2	1	18	0	/	-4
COc1cc2c(cc1OC)-c1c(OC)c(OC)cc3c1[C@H](C2)N(C)CC3	0	3	-1	69*	165
COc1ccc(NC(=O)N2C[C@@H]3C[C@@H](C2)c2cccc(=O)n2C3)cc1	0	46	0	-29	-4
